What all share (test): NCI-60 one-dose screen, 48 h (100 = growth as untreated, 0 = no growth, -100 = all killed)
Holding throughout (conditions): 10 µM unless noted

The test system of assay [1] is NCI-H23 lung.
Assay [2] concerns NCI-H226 lung.
For assay [3], the system named is NCI-H322M lung.
Assay [4] deals with HOP-62 NSCLC.
Assay [5] concerns NCI-H460 lung.
The test system of assay [6] is HOP-92 NSCLC.
The subject of assay [7] is NCI-H522 lung.
For assay [8], the system named is A549/ATCC NSCLC.
The test system of assay [9] is 786-0 renal.
In assay [10] the test system is COLO 205 colon.

SMILES strings stand for the structures. The panel holds about 83,000 compounds, 20% with a hit somewhere; the sample as a whole holds those more often.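 Values shown are percent growth following 48 h exposure of cells in 96-well plates to a single concentration of compound; below 10 was considered active.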 Values without a mark were called inactive. Activity calls are given as the source filed them.

Data on 13 molecules can be found in PubChem BioAssay (NCI).

Consider `C=CCO[C@H]1CO[C@H]2[C@@H]1OC[C@@H]2Oc1ccc(Nc2ccnc(Nc3ccc(O[C@H]4CO[C@H]5[C@@H]4OC[C@@H]5OCC=C)c(Cl)c3)n2)cc1Cl`, for which the growth in [1] was -47.8% (active); in assay [2] it was 86.7%; in [3] it was -56.6% (active); in assay [4], -25.5% (active); in assay [5] it was -74% (active); in assay [6] it was 83.3%. The growth in assay [7] was -29.9% (active); in assay [8], -60.7% (active); in [9], -88.2% (active); in [10], 29.2%.

As to `Cc1c(C(=O)O)nnn1-c1nccs1`, the growth is 94.5% in assay [1]; 95.9% in [2]; 99.8% in [3]; 84.1% in [4]; 98.5% in assay [5]; 82.4% in [6]. Further, the growth in assay [7] is 77.9%; in [8], 79.2%; in [9], 97.1%; in assay [10], 107%.

For the molecule `C=C1C(=O)O[C@H]2[C@H]1CC/C(COC(=O)/C=C\C(=O)NCc1ccc(Cn3c(=O)sn(-c4ccc(OC)cc4)c3=O)cc1)=C\CC[C@@]1(C)O[C@@H]21`, the growth in assay [1] is -69.9% (active); in [2], -65.9% (active); in [3], 32.4%; in [4] it was -20.4% (active); in [5], -65.5% (active); in [6], -65% (active). Further, the growth in [7] was -45.2% (active); in [8] it was 12.6%; in assay [9], -57.9% (active); in assay [10], -45.9% (active).

As to `COc1ccc(/C=C2\COc3ccc(O)cc3C2=O)c(OC)c1`, the growth is 83.4% in assay [1]; 104% in [2]; 86.5% in assay [3]; 56.3% in assay [4]; 40.6% in assay [5]; 79.5% in [6]. Also, the growth in [7] is 39.1%; in assay [8] it was 51.6%; in assay [9] it was 91.2%; in assay [10] it was 108%.

Consider `O=C1CC(c2ccc3c(c2)OCO3)Nc2cc3c(cc21)OCO3` (stereo not given), for which the growth in assay [1] was 44.5%; in assay [2] it was 64.5%; in [3], 57.5%; in assay [4], 29.7%; in [5], 5.95% (active); in assay [6] it was 29.2%. Further, the growth is -9.02% (active) in assay [7], 10.1% in assay [8], 30.8% in assay [9] and -27.1% (active) in [10].

Consider `COc1ccc(-c2cc(-c3ccc(Nc4nc(Nc5ccccc5)nc(Nc5ccc(Cl)cc5)n4)cc3)nc(N)n2)cc1`, for which the growth is 56.6% in assay [1]; 81.2% in assay [2]; 83.3% in [3]; 57.2% in [4]; 61.6% in assay [5]; 37.6% in assay [6]. Besides, the growth in [7] is 76.3%; in [8] it was 79.5%; in [9], 51.5%; in [10] it was 68.4%.

As for `Clc1ccc(-c2cn(-c3ccccc3)c(-c3ccccc3)n2)cc1`, the growth in assay [1] was 85.2%; in assay [2] it was 80.9%; in [3] it was 95.9%; in [4] it was 76.9%; in assay [5] it was 104%; in assay [6] it was 68.7%. For the same molecule, the growth was 55.2% in [7], 71.3% in assay [8], 81.3% in assay [9] and 107% in assay [10].

Consider `COc1cc(NC(=O)c2cccc(-c3cc(=O)c4c(OC)c(OC)c(OC)cc4o3)c2)cc(OC)c1OC`, for which the growth was 48.8% in [1]; 58.5% in assay [2]; 69.5% in [3]; 37.5% in assay [4]; 30% in assay [5]; 24.7% in assay [6]. Also, the growth is 34.7% in assay [7], 43.5% in assay [8], 31.8% in assay [9] and 44.3% in [10].

With `C[C@]12CCC(=O)C[C@H]1CC[C@@H]1[C@@H]2CC[C@@]2(C)[C@H]1CC[C@]2(O)C(=O)CO`, the growth in [1] was 107%; in assay [2] it was 94.2%; in [3], 103%; in [4], 105%; in assay [5], 107%; in [6] it was 93.2%. Moreover, the growth is 89.4% in assay [7], 122% in assay [8], 105% in assay [9] and 100% in [10].

Regarding `CC1(C)CC(=O)c2c(ccc(C(=O)C[C@H](N)CO)c2N)O1`, the growth in [1] is 54.4%; in assay [2] it was 58.3%; in assay [3], 15%; in assay [4] it was 22%; in assay [5], 6.79% (active); in assay [6] it was 53.7%. In addition, the growth was 46.2% in assay [7], 34.7% in assay [8], 77.5% in assay [9] and 47% in assay [10].

As to `O=[N+]([O-])c1cccc(/C=C/c2ccccn2)c1`, the growth in assay [1] was 76.1%; in assay [2], 74.9%; in [3], 134%; in assay [4] it was 73.2%; in [5], 91%; in assay [6] it was 34.7%. Moreover, the growth in assay [7] was 72.1%; in assay [8] it was 73.5%; in assay [9], 53.3%; in assay [10], 105%.

Take `CCOC(=O)c1nnn(C(Cc2ccccc2Cl)C(=O)OCC)c1C` (stereo not given): the growth in assay [1] is 105%; in assay [2] it was 103%; in [3] it was 108%; in [4], 93.4%; in [5], 101%; in [6] it was 93.5%. For the same molecule, the growth in [7] was 68.9%; in assay [8] it was 82.6%; in [9], 102%; in [10] it was 105%.

Regarding `Cc1nc(Nc2ccc(NC(=S)Nc3ccccc3)cc2)nc2nc(SCc3ccccc3)[nH]c(=O)c12`, the growth in assay [1] is 101%; in assay [2], 82.6%; in assay [3], 173%; in [4], 95.2%; in assay [5], 107%; in [6], 82.4%. The growth is 40.5% in [7], 57.9% in assay [8], 99.1% in [9] and 126% in assay [10].
